From PubChem BioAssay AID504444 (National Center for Advancing Translational Sciences (NCATS), 2011)
Screen size: about 360,000 compounds; about 7,500 (2.1%) were called active. Inconclusive results (about 20%) are left out. Calls come from the whole dose curve; as a rule, active = well fitted inhibition curve with a large enough effect; inconclusive = small, poorly fitted or top-dose-only effect, or effect the other way; inactive = flat fitted curve, though single readings scatter. The full list was thinned out, with actives kept by preference.

Test: Nrf2 qHTS screen for inhibitors; note: nearly all actives have a fitted effect of over 60% in size
Conditions: A549 ARE-Fluc reporter, luciferase luminescence, 18-24 h; series mostly up to 46 µM; activity change, negative = inhibition: at the top concentration
How it was run: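 In this cell-based qHTS, ARE-driven firefly luciferase in A549 cells reports Nrf2 activity; the luminescent signal after BugLite lysis is the measured value, with a prior CellTiter-Fluor read for cell health.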
% is set by controls: 0 for no effect and ±100 for the full control effect; potency is the fitted concentration of half-maximal effect.

Activity change, negative = inhibition, inactive:
CC1Cc2ccccc2N1S(=O)(=O)c1cccc(C(=O)NCC(c2ccco2)N2CCCC2)c1 (centres undefined) 2.2%, Oc1ccc(Cl)cc1C1C=C(c2ccc3c(c2)OCO3)NC(c2ccc(F)c(Br)c2)N1 (centres undefined) -10.6%, CC1C=CCC2C(=O)N(c3cccc(C(=O)N4CCCCCC4)c3)C(=O)C12 (centres undefined) 10.5%, Cc1ccc(-c2cnc(NCc3ccc(C(C)C)cc3)n2C)cc1 -27.5%, COc1cccc(C2c3c(ncn(-c4cccc(Br)c4)c3=N)Oc3ccc4ccccc4c32)c1 (centres undefined) 5.52%, O=C(NCCc1ccco1)c1ccc(OCc2cn3ccccc3n2)cc1 23.3%, CC[C@]12c3[nH]c4cc(CCC(=O)N(C)C)ccc4c3CCN1C(=O)[C@@H](CC(=O)NCCCn1ccnc1)C[C@@H]2C(=O)N1CCN(C(=O)C2CC2)CC1 2.04%, O=C(NCC1CCCCC1)NCC1CCCCC1 6.58%, CCCCCCn1c(CN2CCCCC2)nc2c1c(=O)n(C)c(=O)n2C 5.48%, CN(C)c1nc(N)nc(Cn2nnc(-c3ccc(C(F)(F)F)cc3)n2)n1 0.318%, CN1CCN(C(=O)c2ccc(-c3ccc(Br)cc3)o2)CC1 11.3%, CCNC(=O)N1c2ccccc2Sc2ccccc21 2.6%, CC(C)(C)OC(=O)C[C@@H]1C/C=C\C[C@@H](CC(=O)N[C@H](CO)Cc2ccccc2)C(=O)NC[C@@H](c2ccccc2)OC1=O 8.52%, COc1ccc(COC(=O)c2ccc(Cl)c(S(=O)(=O)N3CCOCC3)c2)cc1F -8.75%, COC(=O)c1ccc(N2CCOCC2)c(NC(=O)c2ccc3c(c2)OCCO3)c1 3.57%, COc1ccc(N=C2C=CC(=O)O2)cc1 2.45%, Cc1ccc(-c2nc(=N)sn2Cc2ccccc2)cc1 21.2%, CC1Sc2ccc(S(=O)(=O)CCC(=O)NCc3ccccc3Cl)cc2NC1=O (centres undefined) -8.63%, Cc1cccc(CSc2nnc(Cn3c(=O)sc4ccccc43)n2C)c1 -17.1%, CC(C)c1ccc(-c2noc(C3CCCN(S(C)(=O)=O)C3)n2)cc1 (centres undefined) 0.129%, CCN(CCCNC(=O)c1cc(Nc2ccc(OC)cc2)nc2ccccc12)c1cccc(C)c1 6.69%, COc1ccccc1CNS(=O)(=O)c1cc(Br)cc2c1N(C(C)=O)C(C)C2 (centres undefined) 1.68% [at 9.27 µM], COc1ccccc1-c1sc2ccccc2c1-c1ccc(Br)nc1 4.2%, COC(=O)C(C)Sc1nc2c(c(=O)n(C)c(=O)n2C)n1Cc1cccc(C)c1 (centres undefined) -11.1%, CC(=O)c1ccc(NC(=O)CSc2nc3ccccc3c(=O)n2CCCN2CCOCC2)cc1 8.57%, CCOC(=O)N1CCN(C(=O)COc2ccc(Cl)cc2C)CC1 -6.92%, O=C(O)CN1CCN(C(c2ccccc2)c2ccccc2)CC1 8.98%, CCCCN1CC(c2nc3ccccc3n2CCCCOc2ccc(C)cc2C)CC1=O (centres undefined) -17.4%, COc1ccc(-c2nc(CN3CCC(C(=O)NCCN(CC(C)C)CC(C)C)CC3)c(C)o2)cc1OC 1.5%, CSc1ccc(CCNC(=O)c2cnn(-c3ccccc3)c2-n2cccc2)cc1 -8.32%, O=C(CSc1nnc(-c2ccccc2F)o1)Nc1cccc(C(F)(F)F)c1 9.58%, CC[C@]12c3[nH]c4ccc(OC)cc4c3CCN1C(=O)C(CC(=O)NCc1ccco1)C[C@@H]2C(=O)N1CCN(C(=O)C2CC2)CC1 (some centres undefined) 2.5%, CCN(C(=O)c1ccc(Br)cc1)c1ccccc1 -12.2%, CC1CCCCN1CCCNc1ccc(C(CC(N)=O)NC(=O)c2ccccc2)cc1[N+](=O)[O-] (centres undefined) -0.271%, CCC(=O)N1CCc2cc(Br)cc(S(=O)(=O)CCC(=O)NCCc3ccc(OC)c(OC)c3)c21 5.45% [at 9.27 µM], O=S(=O)(Nc1ccccn1)c1ccc(Oc2ccccc2)cc1 -25.2%, C=CCn1c(=N)n(CC(O)COc2ccc(OC)cc2)c2ccccc21 (centres undefined) -7.41%, Cc1ccc(C(=O)CSc2nc(-c3ccccc3)nc3c2CCCC3)c(C)c1 -6.25%, COc1ccc(C(=O)CSc2nnnn2C)c(OC)c1 -8.69%, O=C(NCc1ccccc1CN1CCCC1)c1cccc(S(=O)(=O)Nc2ccc(F)cc2)c1 1.66%, COc1ccc(NS(=O)(=O)c2cc(C(=O)Nc3ccccc3C(=O)O)ccc2C)cc1 12.1%, O=C(Oc1cccc(C(=S)N2CCOCC2)c1)c1cccc(Cl)c1 -4.92%, COc1ccc(-n2c(SC)nc3sc4c(c3c2=O)CCN(C(C)=O)C4)cc1 1.06% [at 9.27 µM], Cn1c(=O)c(C(=O)O)nn(-c2ccccc2)c1=O 7.58% [at 9.27 µM]

Potency, active:
Clc1cccc(N=C2NN=C(c3ccc4c(c3)OCCO4)CS2)c1 5.17 µM, CN(CCc1ccccc1)C(=O)c1cccc(NC(=O)Cc2cccc(NC(=O)C3CCCN(C(=O)CCc4ccccc4)C3)c2)c1 (centres undefined) 23.1 µM, COc1ccc(S(=O)(=O)N2CCCCC2)cc1NC(=O)C1CC(=O)N(c2ccc3c(c2)OCCO3)C1 (centres undefined) 23.1 µM, Cc1nn(Cc2ccc(F)cc2)c(C)c1NC(=O)c1noc2c1CCc1ccccc1-2 20.6 µM, c1ccc(C(=NNc2nc3ccccc3s2)c2ccccn2)cc1 9.2 µM, CC1(C)CC(N2CCN(C(c3ccccc3)c3ccccc3)CC2)=CC(=[N+]2CCCCC2)C1 7.31 µM, COc1ccc(C(=O)OCC(=O)c2ccc(C)c(S(=O)(=O)N3CCOCC3)c2)cc1OC 20.6 µM, CC1=Nc2cc(C(=O)N3CCC(C)CC3)ccc2Sc2ccc(Cl)cc21 16.4 µM, CCc1ccc(Oc2coc3cc(O)ccc3c2=O)cc1 7.31 µM, COc1ccc(NC(=O)CN(C)C(=O)c2cccc(S(=O)(=O)N3CCN(c4ccccc4)CC3)c2)cc1 16.4 µM
